Shown are actives, neighbours in structure and some others; about 31% of the full set was active somewhere.
CYP2C19 inhib: inhibitors of human CYP2C19; actives 21% (n = 96,000); CYP2C19 Supersomes, luciferin-H EGE luminescence, 30 min; P33261; inhibition, % at 5 µM;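 active = CYP2C19 inhibition above a set limit at 5 µM in the primary screen, cut at about 50% in these data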;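 note: plate controls were negative control wells for no effect and 2.5 mM tranylcypromine positive control for full effect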
Target sequence (P33261 whole entry, looked up): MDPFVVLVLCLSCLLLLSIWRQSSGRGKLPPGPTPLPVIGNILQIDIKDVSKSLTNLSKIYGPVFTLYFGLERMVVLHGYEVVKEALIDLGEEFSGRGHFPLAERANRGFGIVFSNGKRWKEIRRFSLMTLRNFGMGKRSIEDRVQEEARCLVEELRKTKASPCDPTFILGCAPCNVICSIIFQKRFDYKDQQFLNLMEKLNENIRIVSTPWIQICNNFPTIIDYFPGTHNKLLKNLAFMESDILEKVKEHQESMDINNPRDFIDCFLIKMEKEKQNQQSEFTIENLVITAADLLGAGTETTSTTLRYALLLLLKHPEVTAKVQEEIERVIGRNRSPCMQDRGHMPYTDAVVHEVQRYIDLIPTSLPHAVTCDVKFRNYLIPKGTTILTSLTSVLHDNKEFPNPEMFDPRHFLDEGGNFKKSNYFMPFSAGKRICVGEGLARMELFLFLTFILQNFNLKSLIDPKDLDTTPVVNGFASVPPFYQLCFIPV
CYP2C9 act: increases human cytochrome P450 2C9 activity. P11712. recombinant CYP2C9, luciferin-H conversion, luminescence; hits give high values; factor 1 = untreated enzyme, 0 = blocked. activation factor at 5 µM. actives 1.4% (n = 96,000). AID 1024;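 active = activation factor of 2 or more for CYP2C9 at a 5 µM dose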;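 note: 0 = sulfaphenazole-blocked wells and 1 = vehicle-only wells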
PLAP activator: activates human placental alkaline phosphatase | purified PLAP enzyme, luminescent substrate read-out; hits give high values | activation fold at 20 µM | actives 1.2% (n = 96,000) | AID 696; in the data active = activation fold above about 2
CYP2C19 activ: increases human CYP2C19 enzyme activity; 96,000 tested, under 10 active; activation factor at 5 µM; P33261; recombinant CYP2C19, luciferin-H EGE luminescence; hits give high values; 0 = fully inhibited enzyme, 1 = untreated enzyme;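 active = activation factor of at least 2 at 5 µM in the primary screen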;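 note: 0 = wells with 2.5 mM tranylcypromine and 1 = vehicle-only wells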
CYP2C9 inh: human CYP2C9 inhibition; CYP2C9 Supersomes, luciferin-H conversion, luminescence; inhibition, % at 5 µM; actives 20% (n = 96,000); AID 777;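 active = blocking of liver enzyme CYP2C9 beyond about 50% at 5 µM, limit read from the data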
Numbers without * were called inactive.

SMILES | CYP2C19 inhib | CYP2C9 act | PLAP activator | CYP2C19 activ | CYP2C9 inh
Cc1noc(/C=C/N(C)C)c1S(=O)(=O)N1CCCC(C(=O)NC2CCCCC2C)C1 (centres undefined) | 15 | 0.5 | 1.6 | 0.9 | 47
COc1cccc(OC)c1OCCCOc1c(OC)cccc1OC | 76* | 0.9 | 1.2 | 0.2 | 6
O=C(Nc1ccc(F)cc1)c1ccc(S(=O)(=O)NCC2CCCO2)cc1 (centres undefined) | 13 | 0.6 | 1 | 0.9 | 38
CC1=C(C(=O)Nc2ccc(C)cc2C)C(c2ccc(C)o2)NC(=O)N1 (centres undefined) | -18 | 1.1 | 0.9 | 1.2 | -13
Cc1cccc(NC(=O)/C(=C\c2cccs2)NC(=O)c2ccccc2)c1 | 2 | 0.9 | 1.2 | 1 | 12
COCCOC(=O)C1=C(C)N=C2SCCC(=O)N2C1c1ccc(C(=O)OC)cc1 (centres undefined) | 98* | 0.3 | 1.5 | 0 | 66*
Cc1ccccc1NC(=O)c1csc2c1CCCC2 | 20 | 1.1 | 1.2 | 0.8 | -6
CCN(CC)C(C(=O)Nc1ccc(C(C)C)cc1)c1ccc2c(c1)OCO2 (centres undefined) | 14 | 0.7 | 1.3 | 0.9 | 29
Cc1ccccc1C(=O)c1cccn1CC(=O)N1CCCCCC1 | 33 | 0.7 | 1 | 0.7 | 32
COC(=O)c1ccc(S(=O)(=O)NCc2cccc(OC)c2)n1C | 60* | 0.7 | 0.9 | 0.4 | 28
CCOc1ccc(CCNC(=O)C2CCCN(S(=O)(=O)c3c(C)n[nH]c3C)C2)cc1OCC (centres undefined) | 29 | 0.6 | 1.5 | 0.7 | 40
Cc1ccccc1Nc1nnc(SCc2cc([N+](=O)[O-])cc3c2OCOC3)s1 | 100* | 0.4 | 2* | 0 | 62*
COc1ccc(NC2CC(=O)N(c3ccccc3)C2=O)cc1 (centres undefined) | 55* | 1 | 0.9 | 0.5 | -3
O=C1CCSc2ccc(Cl)cc2N1Cc1cccc(Cl)c1 | 64* | 0.9 | 1 | 0.4 | 14
COCCN(C(=O)CCC(=O)Nc1cccnc1)C(C(=O)NC1CCCCC1)c1ccccc1 (centres undefined) | 16 | 0.7 | 1.3 | 0.8 | 26
CCCOC(=O)c1ccc(NC(=O)CCOc2ccccc2)cc1 | 46 | 0.3 | 0.8 | 0.5 | 68*
COc1ccc(OCCC(=O)OCC(=O)NCc2ccco2)cc1 | 6 | 1 | 1.2 | 0.9 | 4
CCOC(=O)C(CC)(CC)C(=O)/C=C/c1ccc(Br)cc1 | 14 | 0.8 | 0.9 | 0.9 | 20
COc1ccccc1C(=O)Nn1c(C2CCC2)nc2ccccc2c1=O | 54* | 0.1 | 1.2 | 0.5 | 95*
CCC(c1nnnn1CS(=O)(=O)c1ccc(C)cc1)N1CCN(c2nc3ccccc3s2)CC1 (centres undefined) | 13 | 0.5 | 1.8 | 0.9 | 48
COc1cccc(Nc2nc(=O)[nH]nc2C)c1 | -12 | 1.1 | 0.8 | 1.1 | -12
COC(=O)C1=C(C)NC(=O)/C1=C\c1cc(C)n(-c2c(C)cccc2C)c1C | 44 | 0.4 | 1.3 | 0.6 | 56*
COc1ccc(/C=N/Nc2ccccc2)cc1Cn1nc(C)c([N+](=O)[O-])c1C | 72* | 0.5 | 1.1 | 0.3 | 50*
CCOC(=O)Nc1ccc2c(c1)N(C(=O)CCN1CCN(C)CC1)c1ccccc1S2 | 0 | 1.2 | 1.5 | 1 | -18
Cc1nn(CC#N)c(=O)n1-c1cccc(F)c1 | -30 | 1.3 | 0.8 | 1.3 | -34
SMILES | CYP2C19 inhib | CYP2C9 act | PLAP activator | CYP2C19 activ | CYP2C9 inh
C=CCn1c(SCc2nc(N)nc(N3CCCCC3)n2)nnc1-c1ccco1 | 59* | 0.9 | 1 | 0.4 | 13
c1ccc2c(c1)ncn2CCC1CCCCC1 | 92* | 0.4 | 1.2 | 0.1 | 58*
Cc1cc(C)n(Cc2ccc(C(=O)NCCC3=CCCCC3)o2)n1 | 41 | 0.8 | 1.2 | 0.6 | 18
CC1=C(C(=O)OCC(C)C)C(c2ccccc2Cl)NC(=O)N1C (centres undefined) | 98* | 0.2 | 1.5 | 0 | 84*
COc1ccc(CNc2ccccc2SC)cc1OC | 83* | 0.5 | 1.4 | 0.2 | 49
Cc1nc2ccc(C(=O)O)cc2c2c1CC(C)S2 (centres undefined) | -14 | 1.1 | 1.3 | 1.1 | -10
Cc1cc(=O)oc2cc(OCC(=O)Nc3nnc(C(C)C)s3)ccc12 | -7 | 0.9 | 1 | 1.1 | 15
CCCC/C(C)=N\NC(=O)CNS(=O)(=O)c1ccc([N+](=O)[O-])cc1 | -12 | 1.1 | 1.1 | 1.1 | -7
O=C(c1ccccc1)N1CCN2C(=O)c3ccccc3C12c1ccc(Cl)cc1 (centres undefined) | 63* | 0.7 | 1.4 | 0.4 | 31
Cc1ccc(S(=O)(=O)N2CCOCC2)cc1NC(=O)COC(=O)CCC(=O)c1cccs1 | 16 | 0.9 | 1.3 | 0.8 | 14
CCOc1ccc(OCc2ccc(C(=O)N3CCCC3)o2)cc1 | 39 | 0.4 | 1.5 | 0.6 | 57*
O=C(/N=C1\NC(=O)C(F)(C(F)(F)F)S1)NC1CCCCC1 (centres undefined) | 7 | 0.1 | 1.3 | 0.9 | 85*
COc1ccc(NC(=O)CSc2nccn2-c2cccc(OC)c2)cc1 | 59* | 0.3 | 0.9 | 0.4 | 70*
Cc1ccccc1OCC(O)Cn1c(=N)n(CCN2CCOCC2)c2ccccc21 (centres undefined) | 1 | 0.4 | 1.8 | 1 | 57*
Cc1ccccc1OCc1nnc(SCC(=O)Nc2ccc3nc(SCC(=O)NC(C)(C)C)sc3c2)n1C | 53* | 0.2 | 1 | 0.5 | 75*
CC1CN(S(=O)(=O)c2cccc(C(=O)NCCCn3ccnc3)c2)CC(C)O1 (centres undefined) | 9 | 0.4 | 0.8 | 0.9 | 63*
COc1cc(OC)c(OC)cc1CN1CCN(S(=O)(=O)c2ccc(F)cc2)CC1 | 4 | 1.1 | 1.3 | 1 | -6
CCN(CC)C(=O)C(Sc1ccccc1)c1ccccc1 (centres undefined) | 90* | 0.9 | 1 | 0.1 | 12
CCOCCN(C(=O)COC)c1cccc(OC)c1 | 20 | 1 | 1.1 | 0.8 | 0
COc1ccc(S(=O)(=O)N(C)CC(=O)NCc2cccnc2)cc1OC | 12 | 1.2 | 0.8 | 0.9 | -17
CSc1cccc(NS(=O)(=O)c2cccc3nsnc23)c1 | 58* | 0.4 | 1.3 | 0.4 | 64*
CCOC(=O)c1cnn2c(N)c(C#N)nnc12 | -20 | 1.2 | 1.2 | 1.2 | -19
CCC(Sc1ccccn1)C(=O)Nc1nnc(C)s1 (centres undefined) | 56* | 0.4 | 1.1 | 0.4 | 63*
CC1(C)CC(=O)C2=C(C1)Oc1nc3ccccc3cc1C2C(C#N)C#N (centres undefined) | 26 | 0.4 | 1.1 | 0.7 | 60*
CSc1cc(-c2ccc(Cl)cc2)c(C(=O)N2CCCC2)s1 | 10 | 0.8 | 1.3 | 0.9 | 16
O=C(NCCO)c1ccc2[nH]c3c(c2c1)CCCC3 | 83* | 0.8 | 0.9 | 0.2 | 24
COc1ccc(CCNC(=O)NC23CC4CC(CC(C4)C2)C3)cc1 | 53* | 0.8 | 0.7 | 0.5 | 23

Bioassay records deposited in PubChem BioAssay by Sanford-Burnham Center for Chemical Genomics.
